# Measurements from PubChem BioAssay.
# Calls of active or inactive are those of the source. No stated cut-off is given here; in the data, active means parasite load remaining mostly below about 12% (no sharp cut-off); inactive means mostly above about 10%. Numbered stars: 1 amine (or outer) side, 2 acyl side, 3 side chain; on linkers, the order of the positions; unused ones are H or OH. Bridge positions count the residues as written; N and C are the ends. Square brackets hold non-standard residues; d marks the D form. Peptide text beside a SMILES is read from it. * marks the point of attachment. Heptanoyl(6-Me) = CC(C)CCCCC(=O)*; X3 = CC(C)C(CN[*:1])C(=O)[*:2]; Dab = NCC[CH](N)C(=O)O
# Test: liver-stage malaria parasite growth inhibition, primary screen, cell-based, HepG2, luciferase luminescence, HepG2 viability (AID 624349);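 further: 100% = mean of DMSO negative control wells on the same plate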
# Details: P. berghei liver stage in HepG2, luciferase luminescence, concentration not given here; parasite load remaining: stronger effect = lower value; viability: measured here: HepG2 viability without parasites
SMILES,parasite load remaining,viability [%]
CC[C@H](CO)Nc1nc(NCc2ccccc2O)c2ncn(C(C)C)c2n1,34.4% (inactive),146
CC(C)n1cnc2c(NCc3ccccc3O)nc(NCCCO)nc21,37.8% (inactive),118
O=C1C(C2=C3C(=Nc4ccccc43)/C(=C\c3ccc(O)cc3)C2=O)=C2C(=Nc3ccccc32)/C1=C\c1ccc(O)cc1,52% (inactive),71.2
N=c1ccn2c(n1)O[C@@H]1C2O[C@H](CO)[C@H]1O (some centres not stated),234% (inactive),85
CCCCc1c(-c2ccc(OC)cc2)[nH]c2nccnc12,34.8% (inactive),106
OCC(O)CCO/N=C1/C(c2c(O)[nH]c3ccccc23)=Nc2ccccc21 (configuration not stated),25.4% (inactive),80.9
CC(C)CCCCC(=O)NC(CCN)C(=O)NC(C(=O)NC(CCN)C(=O)NC1CCNC(=O)C(C(C)O)NC(=O)C(CCN)NC(=O)C(CCN)NC(=O)C(C(C)C)CNC(=O)C(CC(C)C)NC(=O)C(CCN)NC1=O)C(C)O (configuration not stated) ({Heptanoyl(6-Me)}-[Dab]T[Dab][Dab][Dab]L[X3][Dab][Dab]T; lactam 4-C; configuration not given here),68.1% (inactive),75.2
CCN(CC)CCNC(=O)c1c(C)[nH]c(/C=C2\C(=O)Nc3ccc(Cl)cc32)c1C,49.7% (inactive),69.1
O=C(Nc1ccc(Cl)cc1)c1ccccc1NCc1ccncc1,39.8% (inactive),69
Cc1nc(-c2ccccc2)c(-c2ccncc2)o1,46.9% (inactive),64.2
O=c1[nH]c(O)c2c1c1c3ccccc3nc1n1cncc21,34.3% (inactive),93.6
